Nrf2 inh – blocks Nrf2 signaling | A549 ARE-Fluc reporter, luciferase luminescence, 18-24 h | Potency, µM (top dose mostly 46 µM), without a hit: at the highest dose activity change, negative = inhibition, most hits filed as inhibitors | 2.1% of 360,000 active; also: % is scaled to controls: 0 for no effect and ±100 for the full control effect; nearly all actives have a fitted effect of over 60% in size
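A549 ARE_Fluc cells (5000/well, 5% FBS OPTI-MEM) pre-incubated 2 h, then treated with compounds 18-24 h at 37C/5% CO2 in concentration-response. CellTiter-Fluor viability read first; BugLite luciferase luminescence after 15 min at room temperature gives Nrf2 activity.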
S2 tox – viability counter-screen for ATXN expression inhibitors. S2 cells (HEK-293 line with an ATXN2-luciferase reporter) viability, CellTiter-Fluor protease fluorescence, 24 h. Potency, µM (top dose mostly 56.7 µM), actives largely listed as cytotoxic. 0.49% of 400,000 active; also: nearly all actives have a fitted effect of over 40% in size
TGFb inhibitor – TGF-b pathway inhibition | Potency, µM (titrated, usually from 46.1 µM), inactives show at the highest dose activity, negative = inhibition, most hits filed as inhibitors | AID 588855 | 1.2% of 410,000 active | HepG2 CAGA-GFP TGF-b/SMAD3 reporter, GFP fluorescence, 18 h; TGF-beta stimulated, 500 pg/mL final; also: % is scaled to controls: 0 for no effect and ±100 for the full control effect; nearly all actives have a fitted effect of over 65% in size
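Cell-based qHTS in HEPG2 carrying a CAGA-GFP Smad reporter; compounds added before 500 pg/mL final TGF-beta, 18 h incubation at 37 degrees C, GFP fluorescence quantified per cell by imaging cytometry.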
HepG2 viability – counter-screen for TGF-b inhibitors: cytotoxicity in HepG2 cells; HepG2 CAGA-GFP viability, ATP luminescence, 18 h; Potency, µM (series often up to 46.1 µM), inactives show top-dose activity change, negative = cytotoxicity, actives largely listed as cytotoxic; 0.76% of 410,000 active; AID 588856
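CellTiter-Glo luminescence gave cytotoxicity after 18 hours at 37 degrees C. The cells were HepG2 CAGA-GFP in 1% FBS DMEM, stimulated with 500 pg/mL TGF-beta after compound addition. %Activity was normalised to no-cell wells (complete cell-killing) and DMSO (no toxicity), and curves were fitted and classified.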
ATXN2 expr inh – reduces ATXN2 reporter expression in HEK-293 cells. HEK-293 ATXN2-luciferase reporter, luminescence, 24 h. Potency, µM (top dose mostly 57 µM), for the others: at the highest dose activity change, negative = inhibition, usual class: inhibitors. 0.72% of 360,000 active. AID 1745845; also: % is scaled to controls: 0 for no effect and ±100 for the full control effect; nearly all actives have a fitted effect of over 55% in size
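qHTS (up to 57 uM final) was run with 24 h compound exposure of reporter cells at 37 °C. Each well was multiplexed: SteadyGlo luminescence measured ATXN2-luciferase expression after a fluorogenic Gly-Phe-AFC viability readout (25 uM final).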
A549 tox – kills or reduces viability of A549 cells in Nrf2 counter-screen; A549 ARE-Fluc cells, CellTiter-Fluor viability, 18-24 h; Potency, µM (top dose mostly 46 µM), without a hit: at the highest dose activity change, negative = cytotoxicity, most hits filed as inhibitors; 0.16% of 390,000 active; AID 504648; also: % is scaled to controls: 0 for no effect and ±100 for the full control effect
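A549 ARE_Fluc cells in 5% FBS OPTI-MEM were exposed to compounds in concentration-response for 18-24 h at 37 deg C. Viability was read by CellTiter-Fluor fluorescence (Ex 405/Em 525) after 30 min, before the luciferase read.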
* = called active by the depositor; [ ] = remark or other dose. Compounds with a hit are over-represented: about 3.8% of the library has one in this group of screens. Calls follow the shape of the dose curve; as a rule, active = well fitted curve in the direction sought with a large enough effect; inconclusive = small, poorly fitted or top-dose-only effect, or another doubt; inactive = no such curve, though single readings can be large; an effect the other way counts as inactive or inconclusive. Potency is read from the fitted curve at half-maximal effect.

CCC(=O)Nc1cccc(C(=O)/C=C/c2ccc(F)cc2)c1 was read as Nrf2 inh 23µM*, S2 tox inconclusive, TGFb inhibitor 20µM*, HepG2 viability 14µM*, ATXN2 expr inh inconclusive and A549 tox inconclusive.
Screening O=C(NCCc1nc2ccccc2n1CCCOc1ccccc1)C1CCCCC1 returned Nrf2 inh inconclusive, TGFb inhibitor inconclusive, HepG2 viability -9% and A549 tox -7%.
CCN1CCN(c2ccc(NC(=O)c3cccc(S(=O)(=O)N4CCCC4)c3)cc2)CC1 was read as Nrf2 inh 7%, S2 tox inconclusive, TGFb inhibitor 15%, HepG2 viability 4%, ATXN2 expr inh 5% and A549 tox -1%.
`C/C=C1\NC(=O)[C@H]2CSSCC/C=C/[C@H](CC(=O)N[C@H](C(C)C)C(=O)N2)OC(=O)C(C(C)C)NC1=O` (stereo partly drawn) gave S2 tox 4.5µM*.
Screening NC(=S)N/N=C/c1ccc(-c2cc(Cl)ccc2Cl)o1 returned Nrf2 inh -19%, S2 tox inactive, TGFb inhibitor 10µM*, HepG2 viability -40%, ATXN2 expr inh 6% and A549 tox -14%.
Screening Cc1oc2ncnc(N3CCCCC3)c2c1C(=O)N1CCN(c2ccc(Cl)cc2)CC1 returned Nrf2 inh 21%, S2 tox inactive, TGFb inhibitor -2%, HepG2 viability 5%, ATXN2 expr inh 3% and A549 tox -6%.
C[C@H]1CN([C@@H](C)CO)S(=O)(=O)c2ccc(Br)cc2O[C@@H]1CN(C)Cc1cccc(F)c1 was read as TGFb inhibitor 18µM*, HepG2 viability 13µM* and ATXN2 expr inh -75%.
`COc1ccccc1C1C=C(c2ccccc2)Nc2nnnn21` (stereo not drawn) gave Nrf2 inh inconclusive, S2 tox inactive, TGFb inhibitor -2%, HepG2 viability -33%, ATXN2 expr inh -4% and A549 tox -19%.
For Cc1ccc(Cl)cc1N1CCN(c2ncnc3onc(C)c23)CC1 the results were Nrf2 inh 21µM*, S2 tox inactive, TGFb inhibitor inconclusive, HepG2 viability -17%, ATXN2 expr inh inconclusive and A549 tox -19%.
Cc1cccn2c(Nc3ccccc3)c(-c3ccccn3)nc12 was read as Nrf2 inh -4%, S2 tox inactive, TGFb inhibitor inconclusive, HepG2 viability -25%, ATXN2 expr inh inconclusive and A549 tox 6%.
Screening O=c1[nH]c2cc([N+](=O)[O-])c(NCCO)c([N+](=O)[O-])c2[nH]1 returned Nrf2 inh -13%, S2 tox inconclusive, TGFb inhibitor -5%, HepG2 viability -9%, ATXN2 expr inh 0% and A549 tox 13µM*.
Screening CCc1ccc(-n2nnc(-c3nsc(NC(=O)c4ccccc4Cl)n3)c2C)cc1 returned Nrf2 inh 18µM*, S2 tox inactive, TGFb inhibitor inconclusive, HepG2 viability -30%, ATXN2 expr inh 0% and A549 tox -5%.
COCCn1c(C)cc(C(=O)CSc2nnc3ccccn23)c1C was read as Nrf2 inh inconclusive, S2 tox inactive, TGFb inhibitor -1%, HepG2 viability -24%, ATXN2 expr inh 7.1µM* and A549 tox -3%.
`Cn1cc(C(=O)NCc2ccccc2)c(=O)c2cc(S(=O)(=O)N3CCCCCC3)ccc21` gave S2 tox inactive, TGFb inhibitor -6%, HepG2 viability -8%, ATXN2 expr inh 10% and A549 tox 16%.
Screening COc1ccc(/C=C/C(=O)Nc2ccc3nc4c(c(Nc5ccc(OC)c(OC)c5)c3c2)CCCC4)cc1 returned Nrf2 inh 9%[9.27 µM], TGFb inhibitor 4.5µM*, HepG2 viability 5µM* and A549 tox inconclusive.
Screening c1cncc(OC2CCN(Cc3ccc4c(c3)CN(Cc3nc5ccccc5s3)CCO4)CC2)c1 returned S2 tox inactive.
`CCN(CC)CCn1c(NS(=O)(=O)c2ccc(Cl)cc2)nc2ccccc21` gave Nrf2 inh -9%, S2 tox inactive, TGFb inhibitor 2%, HepG2 viability -29% and A549 tox -6%.
Screening Oc1[nH]c2c(Cl)cc(Cl)cc2c1N=NC(=S)NCC1CCCO1 (stereo not drawn) returned Nrf2 inh inconclusive, S2 tox inconclusive, TGFb inhibitor inconclusive, HepG2 viability -4%, ATXN2 expr inh 21µM* and A549 tox -27%.
CCOC(=O)C1=C(C(F)(F)F)Nc2ncnn2C1c1ccc(OC)cc1OC (stereo not drawn) was read as Nrf2 inh -10%, S2 tox inactive, TGFb inhibitor -10%, HepG2 viability -23%, ATXN2 expr inh -6% and A549 tox 0%.
`NS(=O)(=O)c1ccc(N/N=C2/CCCCC2C2CCCCC2)c([N+](=O)[O-])c1` (stereo not drawn) gave Nrf2 inh 21µM*, S2 tox inconclusive, TGFb inhibitor inconclusive, HepG2 viability -115%, ATXN2 expr inh inconclusive and A549 tox inconclusive.
For CCOC(=O)C1C(=O)C=C(c2ccc(Br)cc2)CC1c1ccco1 (stereo not drawn) the results were Nrf2 inh 23µM*, S2 tox inactive, TGFb inhibitor 0%, HepG2 viability -28%, ATXN2 expr inh -28% and A549 tox inconclusive.
C[C@@H]1CC=C[C@H]2[C@H]1C(=O)N(Cc1ccccc1)[C@H]2c1ccoc1 was read as Nrf2 inh -11%, S2 tox inactive, TGFb inhibitor inconclusive, HepG2 viability -24%, ATXN2 expr inh -8% and A549 tox 5%.
`CC(Oc1ccc(Cl)cc1Cl)c1nc(-c2ccc(NC(=O)c3ccncc3)cc2)no1` (stereo not drawn) gave Nrf2 inh 10µM*, S2 tox inactive, TGFb inhibitor inconclusive, HepG2 viability -72%, ATXN2 expr inh inconclusive and A549 tox -1%.
For Cc1cccc(Cn2c(O)c(N=NC(=S)Nc3ccccc3F)c3ccccc32)c1 the results were Nrf2 inh 5.8µM*, S2 tox inactive, TGFb inhibitor -2%, HepG2 viability -2% and A549 tox inconclusive.
